Results filed as inconclusive are left out. Where a call stands in place of a potency, no number is given. The source made the active and inactive calls. Calls come from the whole dose curve; as a rule, active = well fitted activation curve with a large enough effect in the repeat runs; inconclusive = weak or mixed curves; inactive = flat fitted curve, though single readings scatter.

The nature of this assay: A CellTox Green Cytotoxicity Assay to monitor cytotoxicity in HEK293 cells - 16 hour (AID 1224888). Note: nearly all actives have a fitted effect of over 35% in size. As to conditions: CellTox Green fluorescence; series mostly up to 76.8 µM; activity change: at the top concentration. An excerpt:
National Center for Advancing Translational Sciences [NCATS]
NIH Chemical Genomics Center [NCGC]
U.S. Environmental Protection Agency [EPA]
National Institutes of Environmental Health Sciences [NIEHS]
National Toxicology Program [NTP]
Cell-based models are critical for drug discovery. Determining the natural cytotoxic effects resulting from test compounds is an essential research activity. A CellTox Green Cytotoxicity Assay to monitor cytotoxicity in real time of continues cell culture during 40 hours of the compound treatment was used to screen Tox21 10K library compounds in Hek293 cells. CellTox Green Cytotoxicity Assay is a nonlytic, homogeneous, biofluorescent method to measure cytotoxicity in cell culture after experimental manipulation. The assay system uses a proprietary asymmetric cyanine dye that is excluded from viable cells but preferentially stains the dead cell's DNA. […] Viable cells produce no appreciable increases in fluorescence. Therefore, the fluorescence signal produced by the binding interaction with dead cell DNA is proportional to cytotoxicity.
The mixture of Hek293 cell suspension and reagents were dispensed at 600cells/6 ul/well in 1536-well tissue culture treated black solid bottom plates using a Multidrop dispenser. After the assay plates were incubated at a 37 C/5% CO2 incubator for 5 hours, 23 nL of compounds dissolved in DMSO, positive and negative controls was transferred to the assay plate by a pintool work station. The plates were incubated at 37 C for 40 hours. The fluorescence intensity were measured at 0h, 8h, 16h, 24h, 32h and 40h time points using ViewLux plate reader during compound treatment.
With `C=CC(=O)OCCC(=O)O`, the Potency entry was “inactive”.
On the same count and under the same terms, then `O=[N+]([O-])c1ccc2nc[nH]c2c1`, with “inactive”; and `CCNc1ccccc1`, with “inactive”.
Still for that read-out and setting: the value for `C[C@]12CC[C@@H]3c4ccc(O)cc4CC[C@H]3[C@@H]1C[C@@H](O)[C@@H]2O` was “inactive”; that for `CCO[Si](CCC#N)(OCC)OCC` was “inactive”.
Same read-out and setting: the value for `O=C(O)Cn1c(=O)n(Cc2ccc(Br)cc2F)c(=O)c2ccc(Cl)cc21` was “inactive”.
Regarding `CCCOC(=O)c1ccccc1`, the Potency result is “inactive”.
The same measure, in the same setting: the value for `Nc1nc(N)nc(-c2ccccc2)n1` was “inactive”.
The same measure, in the same setting: then `CN(C)c1ccc(Cc2ccc(N(C)C)cc2)cc1`, with “inactive”.
The same measure, in the same setting: then `O=C(O)c1ccccc1C(=O)O`, with “inactive”; and `Cc1ccc([N+](=O)[O-])cc1S(=O)(=O)O`, with “inactive”.
With `C=CC[N+](C)(C)CC=C`, the Potency result is “inactive”.
The same measure, in the same setting: then `CC(C)(C)c1cc(Cc2cc(C(C)(C)C)c(O)c(C(C)(C)C)c2)cc(C(C)(C)C)c1O`, with “inactive”.
Same read-out and setting: then `CC(C)=CCl`, with “inactive”; and `CNC(=O)Oc1ccc2c(c1)[C@]1(C)CCN(C)[C@@H]1N2C`, with “inactive”; and `COc1ccc([N+](=O)[O-])cc1N`, with “inactive”.
Same read-out and setting: then `COc1cc(OC)c(C(=O)CCCN2CCCC2)c(OC)c1`, with “inactive”; and `O=S(=O)(O)c1ccc(N=Nc2c(O)ccc3cc(S(=O)(=O)O)ccc23)cc1`, with “inactive”; and `CN/C(=C\[N+](=O)[O-])NCCSCc1csc(CN(C)C)n1`, with “inactive”.
Turning to `O=c1[nH]cnc2[nH]ncc12`, the Potency result is “inactive”.
For the compound `COc1ccc(C)cc1N`, the “activity change” value is -2.11% (inactive).
As for `CCCCCCCCCCN`, the Potency result is “inactive”.
With `N[C@H](Cc1c[nH]c2ccccc12)C(=O)O`, the Potency result is “inactive”.
Turning to `CC(C)OP(=O)(CP(=O)(OC(C)C)OC(C)C)OC(C)C`, the Potency result is “inactive”.
Same read-out and setting: the value for `O=C(O)c1cc2ccccc2cc1O` was “inactive”; that for `CCCCOC(=O)c1ccc(N)cc1` was “inactive”.
As for `CC(=O)CC(C)(C)O`, the Potency entry was “inactive”.
For the compound `CC1(C)CC(N)CC(C)(CN)C1` (stereo not given), the Potency entry is “inactive”.
Still for that read-out and setting: then `NCCNCCN`, with “inactive”.
The same measure, in the same setting: then `CCCCCCCCCCCC(=O)OC`, with “inactive”.
On the same count and under the same terms, the value for `CC(C)CCCCCCCOC(=O)CCCCC(=O)OCCCCCCCC(C)C` was “inactive”; that for `CC(=O)OCc1ccco1` was “inactive”.
Regarding `C=Cc1ccc(C)cc1`, the Potency entry was “inactive”.
The same measure, in the same setting: the value for `O=C(OCC1CCC2OC2C1)C1CCC2OC2C1` (stereo not given) was “inactive”; that for `CCc1ccccc1CC` was “inactive”.
For `CC(C)CC(C)O` (stereo not given), the Potency entry was “inactive”.
Consider `CCNc1cccc(C)c1`, for which the Potency result was “inactive”.
On the same count and under the same terms, the value for `CCCCCC(=O)O` was “inactive”.
The same measure, in the same setting: the value for `OC1C(O)C(O)C(O)C(O)C1O` (stereo not given) was “inactive”.
The same measure, in the same setting: then `O=C(O)/C=C/C(=O)O`, with “inactive”.

The values above are taken from PubChem BioAssay (Tox21).
